# How the values were obtained:
# Test in all cases: DAPPL (digital affinity profiling via proximity ligation, sequencing); 10 mM Tris-HCl pH 7.5, 50 mM NaCl, 1 mM DTT, 4% glycerol, room temperature, 30 min; GST-TFs on glutathione beads, 16-mer random dsDNA library, 0.1% formaldehyde crosslink after washing; high values mean tight binding
# FLI1 = target: T1, FLI1 (Homo sapiens, UniProt Q01543 1-452); conditions: protein: recombinant; tags: N-terminal GST; dsDNA, one strand shown
# T1 sequence: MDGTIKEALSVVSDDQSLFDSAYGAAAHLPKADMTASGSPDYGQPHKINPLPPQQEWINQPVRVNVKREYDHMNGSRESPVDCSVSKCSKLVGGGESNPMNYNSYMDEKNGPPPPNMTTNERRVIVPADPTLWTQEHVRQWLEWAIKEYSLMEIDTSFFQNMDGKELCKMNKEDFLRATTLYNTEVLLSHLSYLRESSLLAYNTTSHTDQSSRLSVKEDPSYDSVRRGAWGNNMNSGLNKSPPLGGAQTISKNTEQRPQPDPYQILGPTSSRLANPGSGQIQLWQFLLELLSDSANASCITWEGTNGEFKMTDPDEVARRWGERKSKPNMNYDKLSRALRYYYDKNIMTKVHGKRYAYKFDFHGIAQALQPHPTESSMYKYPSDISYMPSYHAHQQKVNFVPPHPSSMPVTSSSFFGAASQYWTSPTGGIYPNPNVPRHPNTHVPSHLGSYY
# Summary of the method: (§1)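 Pools of DNA-barcoded human transcription factors, expressed in yeast as GST fusions on glutathione beads and combined with a tag-only sample, were incubated with 200 nmole of a 16-mer random double-stranded DNA library. Incubation took 30 min at room temperature in Tris/NaCl/DTT/glycerol buffer and was followed by washing, 0.1% formaldehyde crosslinking, proximity ligation (BsaI/T4 ligase, 1 h, 37 °C), PCR amplification and sequencing on an Illumina NextSeq500. Binding signal is the ratio of a hexamer's read frequency for a factor to its frequency for the tag-only sample.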
# ELK1 = target: T2, ELK1 (Homo sapiens, UniProt P19419 1-428); conditions: protein: recombinant; tags: N-terminal GST; dsDNA, one strand shown
# T2 sequence: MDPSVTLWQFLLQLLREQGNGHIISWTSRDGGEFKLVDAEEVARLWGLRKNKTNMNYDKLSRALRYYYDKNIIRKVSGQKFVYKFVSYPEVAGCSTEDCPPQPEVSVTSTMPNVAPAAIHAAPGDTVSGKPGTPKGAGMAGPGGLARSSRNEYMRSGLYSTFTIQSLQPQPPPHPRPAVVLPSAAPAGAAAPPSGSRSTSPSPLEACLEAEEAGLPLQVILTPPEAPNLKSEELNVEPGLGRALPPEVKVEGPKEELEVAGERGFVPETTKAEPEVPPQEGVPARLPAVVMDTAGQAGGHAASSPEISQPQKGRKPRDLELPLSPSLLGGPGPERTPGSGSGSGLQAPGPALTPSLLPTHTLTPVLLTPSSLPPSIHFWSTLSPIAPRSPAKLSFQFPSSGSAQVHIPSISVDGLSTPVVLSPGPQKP
# Summary of the method: as §1
# GABPA = target: T3, GABPA (Homo sapiens, UniProt Q06546 1-454); conditions: protein: recombinant; tags: N-terminal GST; dsDNA, one strand shown
# T3 sequence: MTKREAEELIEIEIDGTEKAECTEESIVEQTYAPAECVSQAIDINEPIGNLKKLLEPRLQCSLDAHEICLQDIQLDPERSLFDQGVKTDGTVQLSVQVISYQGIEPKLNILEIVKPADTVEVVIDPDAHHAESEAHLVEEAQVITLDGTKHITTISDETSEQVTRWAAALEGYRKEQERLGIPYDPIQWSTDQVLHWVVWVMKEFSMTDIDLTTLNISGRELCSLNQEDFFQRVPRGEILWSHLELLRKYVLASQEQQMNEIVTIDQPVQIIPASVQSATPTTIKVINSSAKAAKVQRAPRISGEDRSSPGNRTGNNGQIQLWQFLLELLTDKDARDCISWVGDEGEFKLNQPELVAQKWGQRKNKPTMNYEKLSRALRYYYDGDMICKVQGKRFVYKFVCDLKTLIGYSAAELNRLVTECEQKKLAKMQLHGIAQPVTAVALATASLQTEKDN
# Summary of the method: as §1
# ERG = target: T4, ERG (Homo sapiens, UniProt P11308 1-479); conditions: protein: recombinant; tags: N-terminal GST; dsDNA, one strand shown
# T4 sequence: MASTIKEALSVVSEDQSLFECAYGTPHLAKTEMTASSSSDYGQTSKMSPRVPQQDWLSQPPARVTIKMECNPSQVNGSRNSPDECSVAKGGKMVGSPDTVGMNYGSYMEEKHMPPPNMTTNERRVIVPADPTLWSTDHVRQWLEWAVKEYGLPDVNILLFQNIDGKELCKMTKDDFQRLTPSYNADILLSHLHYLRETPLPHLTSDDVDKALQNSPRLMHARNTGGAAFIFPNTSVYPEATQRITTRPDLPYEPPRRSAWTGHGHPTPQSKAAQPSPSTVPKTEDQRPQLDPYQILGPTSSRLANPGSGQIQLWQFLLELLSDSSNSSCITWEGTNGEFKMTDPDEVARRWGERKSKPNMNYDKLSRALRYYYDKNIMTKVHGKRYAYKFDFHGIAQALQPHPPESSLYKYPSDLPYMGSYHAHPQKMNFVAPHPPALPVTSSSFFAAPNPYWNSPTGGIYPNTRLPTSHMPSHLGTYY
# Summary of the method: as §1
# ELF1 = ELF1 (Homo sapiens, UniProt P32519 1-619); conditions: protein: recombinant; tags: N-terminal GST; dsDNA, one strand shown
# Chain of ELF1 (P32519 whole entry): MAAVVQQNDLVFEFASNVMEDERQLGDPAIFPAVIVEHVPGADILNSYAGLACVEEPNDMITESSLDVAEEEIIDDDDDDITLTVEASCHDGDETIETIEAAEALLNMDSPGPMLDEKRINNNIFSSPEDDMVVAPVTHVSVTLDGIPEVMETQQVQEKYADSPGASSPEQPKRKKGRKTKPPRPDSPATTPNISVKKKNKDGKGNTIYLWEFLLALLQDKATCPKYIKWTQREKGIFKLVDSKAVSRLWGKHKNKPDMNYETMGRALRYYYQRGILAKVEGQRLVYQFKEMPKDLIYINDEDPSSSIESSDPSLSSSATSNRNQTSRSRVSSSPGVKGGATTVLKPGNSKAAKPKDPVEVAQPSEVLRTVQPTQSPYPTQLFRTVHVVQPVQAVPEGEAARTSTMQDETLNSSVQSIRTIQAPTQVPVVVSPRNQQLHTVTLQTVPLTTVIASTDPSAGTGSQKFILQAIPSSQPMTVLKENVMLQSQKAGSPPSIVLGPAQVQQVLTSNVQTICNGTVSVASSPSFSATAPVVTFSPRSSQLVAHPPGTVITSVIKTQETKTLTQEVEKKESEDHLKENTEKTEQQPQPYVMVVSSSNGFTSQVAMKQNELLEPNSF
# Summary of the method: as §1
# EHF = target: T5, EHF (Homo sapiens, UniProt Q9NZC4 1-300); conditions: protein: recombinant; tags: N-terminal GST; dsDNA, one strand shown
# T5 sequence: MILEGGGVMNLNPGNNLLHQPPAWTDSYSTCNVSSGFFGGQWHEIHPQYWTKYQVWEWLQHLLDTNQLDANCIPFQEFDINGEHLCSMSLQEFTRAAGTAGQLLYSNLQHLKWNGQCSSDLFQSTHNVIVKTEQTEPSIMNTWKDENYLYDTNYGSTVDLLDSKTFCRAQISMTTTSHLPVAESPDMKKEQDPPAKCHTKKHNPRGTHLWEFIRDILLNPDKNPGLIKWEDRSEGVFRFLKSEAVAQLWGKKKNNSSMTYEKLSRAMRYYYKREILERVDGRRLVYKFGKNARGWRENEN
# Summary of the method: as §1
# SPI1 = SPI1 (Homo sapiens, UniProt P17947 1-270); conditions: protein: recombinant; tags: N-terminal GST; dsDNA, one strand shown
# Summary of the method: as §1
# SPIB = SPIB (Homo sapiens, UniProt Q01892 1-262); conditions: protein: recombinant; tags: N-terminal GST; dsDNA, one strand shown
# Chain of SPIB (Q01892 whole entry): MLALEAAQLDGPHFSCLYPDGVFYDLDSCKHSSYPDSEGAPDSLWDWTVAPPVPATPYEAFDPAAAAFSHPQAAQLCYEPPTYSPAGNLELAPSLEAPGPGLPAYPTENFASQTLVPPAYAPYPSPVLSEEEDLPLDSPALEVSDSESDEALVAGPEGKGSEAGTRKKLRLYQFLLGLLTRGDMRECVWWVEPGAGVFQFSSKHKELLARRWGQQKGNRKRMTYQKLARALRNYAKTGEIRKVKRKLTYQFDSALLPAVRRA
# Summary of the method: as §1
# ELK3 = target: T6, ELK3 (Homo sapiens, UniProt P41970 1-407); conditions: protein: recombinant; tags: N-terminal GST; dsDNA, one strand shown
# T6 sequence: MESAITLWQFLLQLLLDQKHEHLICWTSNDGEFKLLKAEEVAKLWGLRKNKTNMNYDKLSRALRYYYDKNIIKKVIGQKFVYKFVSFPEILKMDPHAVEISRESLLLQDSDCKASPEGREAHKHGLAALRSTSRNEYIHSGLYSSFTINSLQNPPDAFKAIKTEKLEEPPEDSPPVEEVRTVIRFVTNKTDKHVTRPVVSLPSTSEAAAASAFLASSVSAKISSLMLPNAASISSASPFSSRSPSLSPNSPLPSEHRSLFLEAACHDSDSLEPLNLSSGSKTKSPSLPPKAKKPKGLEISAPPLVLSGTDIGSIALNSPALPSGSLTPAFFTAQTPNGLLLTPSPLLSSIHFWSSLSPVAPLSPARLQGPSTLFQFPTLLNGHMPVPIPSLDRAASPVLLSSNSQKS
# Summary of the method: as §1
# FEV = target: T7, FEV (Homo sapiens, UniProt Q99581 1-238); conditions: protein: recombinant; tags: N-terminal GST; dsDNA, one strand shown
# T7 sequence: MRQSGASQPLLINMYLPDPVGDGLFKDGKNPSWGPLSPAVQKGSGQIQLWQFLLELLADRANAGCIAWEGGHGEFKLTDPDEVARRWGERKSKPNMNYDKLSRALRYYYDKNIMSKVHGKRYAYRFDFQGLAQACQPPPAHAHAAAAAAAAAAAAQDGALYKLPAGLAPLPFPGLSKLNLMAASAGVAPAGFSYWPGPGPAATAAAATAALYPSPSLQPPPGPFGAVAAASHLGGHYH
# Summary of the method: as §1
# ETV5 = ETV5 (Homo sapiens, UniProt P41161 1-510); conditions: protein: recombinant; tags: N-terminal GST; dsDNA, one strand shown
# Chain of ETV5 (P41161 whole entry): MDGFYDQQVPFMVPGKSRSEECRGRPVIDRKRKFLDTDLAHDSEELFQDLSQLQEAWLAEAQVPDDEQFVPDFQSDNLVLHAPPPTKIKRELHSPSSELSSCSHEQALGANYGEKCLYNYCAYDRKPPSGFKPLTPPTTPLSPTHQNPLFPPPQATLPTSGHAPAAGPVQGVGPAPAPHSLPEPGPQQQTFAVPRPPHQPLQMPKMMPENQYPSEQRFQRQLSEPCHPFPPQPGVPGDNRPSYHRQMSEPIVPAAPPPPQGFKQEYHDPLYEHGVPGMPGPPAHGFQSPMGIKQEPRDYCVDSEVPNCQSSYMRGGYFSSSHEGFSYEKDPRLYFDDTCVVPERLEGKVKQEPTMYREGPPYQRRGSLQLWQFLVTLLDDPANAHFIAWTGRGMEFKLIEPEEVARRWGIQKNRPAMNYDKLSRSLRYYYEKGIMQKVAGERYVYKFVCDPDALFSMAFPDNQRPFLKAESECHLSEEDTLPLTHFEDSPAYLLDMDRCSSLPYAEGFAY
# Summary of the method: as §1
# HSF1 = HSF1 (Homo sapiens, UniProt Q00613 1-529); conditions: protein: recombinant; tags: N-terminal GST; chain copies: 3; dsDNA, one strand shown
# Chain of HSF1 (Q00613 whole entry): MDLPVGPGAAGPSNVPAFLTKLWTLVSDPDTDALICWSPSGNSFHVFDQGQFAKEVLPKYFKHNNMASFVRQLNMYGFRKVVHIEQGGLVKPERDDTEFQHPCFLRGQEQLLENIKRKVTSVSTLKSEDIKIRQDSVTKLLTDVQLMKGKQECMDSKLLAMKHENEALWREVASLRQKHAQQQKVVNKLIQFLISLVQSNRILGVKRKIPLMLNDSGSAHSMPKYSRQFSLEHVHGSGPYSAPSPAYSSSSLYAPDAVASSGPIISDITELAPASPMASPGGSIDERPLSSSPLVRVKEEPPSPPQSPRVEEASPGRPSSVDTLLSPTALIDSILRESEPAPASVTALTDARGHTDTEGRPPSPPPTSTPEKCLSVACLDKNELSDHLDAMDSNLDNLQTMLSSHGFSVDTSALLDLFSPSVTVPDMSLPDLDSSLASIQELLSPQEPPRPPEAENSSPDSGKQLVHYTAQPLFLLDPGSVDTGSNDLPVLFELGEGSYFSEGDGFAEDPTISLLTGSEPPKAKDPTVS
# Summary of the method: as §1
# SPIC = target: T8, SPIC (Homo sapiens, UniProt Q8N5J4 1-248); conditions: protein: recombinant; tags: N-terminal GST; dsDNA, one strand shown
# T8 sequence: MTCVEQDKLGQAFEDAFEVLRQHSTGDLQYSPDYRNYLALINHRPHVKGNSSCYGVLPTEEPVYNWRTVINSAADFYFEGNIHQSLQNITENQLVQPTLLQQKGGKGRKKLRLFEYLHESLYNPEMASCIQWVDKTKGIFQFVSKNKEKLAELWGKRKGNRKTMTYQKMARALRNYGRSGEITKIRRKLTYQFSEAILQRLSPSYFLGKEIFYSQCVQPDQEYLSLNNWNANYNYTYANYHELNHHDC
# Summary of the method: as §1
# ELF4 = ELF4 (Homo sapiens, UniProt Q99607 1-663); conditions: protein: recombinant; tags: N-terminal GST; dsDNA, one strand shown
# Chain of ELF4 (Q99607 whole entry): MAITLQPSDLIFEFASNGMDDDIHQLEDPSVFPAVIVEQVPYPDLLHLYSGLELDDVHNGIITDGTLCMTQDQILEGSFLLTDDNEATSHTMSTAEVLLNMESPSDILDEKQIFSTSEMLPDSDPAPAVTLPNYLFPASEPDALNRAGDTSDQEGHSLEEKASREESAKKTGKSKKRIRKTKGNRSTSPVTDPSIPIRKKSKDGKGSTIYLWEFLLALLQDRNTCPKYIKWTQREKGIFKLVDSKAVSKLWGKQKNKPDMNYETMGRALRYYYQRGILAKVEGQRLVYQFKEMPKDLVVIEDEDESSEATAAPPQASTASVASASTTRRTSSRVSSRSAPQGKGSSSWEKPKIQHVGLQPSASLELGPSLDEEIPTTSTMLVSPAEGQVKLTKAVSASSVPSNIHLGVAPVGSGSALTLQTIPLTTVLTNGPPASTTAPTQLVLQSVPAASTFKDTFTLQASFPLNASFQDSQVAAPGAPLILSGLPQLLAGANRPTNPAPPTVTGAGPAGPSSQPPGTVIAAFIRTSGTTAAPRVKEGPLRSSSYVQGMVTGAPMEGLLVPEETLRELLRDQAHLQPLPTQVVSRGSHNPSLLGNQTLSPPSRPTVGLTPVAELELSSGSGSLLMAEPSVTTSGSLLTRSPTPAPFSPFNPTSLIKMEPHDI
# Summary of the method: as §1
# ELK4 = target: T9, ELK4 (Homo sapiens, UniProt P28324-2 1-405); conditions: protein: recombinant; tags: N-terminal GST; dsDNA, one strand shown
# T9 sequence: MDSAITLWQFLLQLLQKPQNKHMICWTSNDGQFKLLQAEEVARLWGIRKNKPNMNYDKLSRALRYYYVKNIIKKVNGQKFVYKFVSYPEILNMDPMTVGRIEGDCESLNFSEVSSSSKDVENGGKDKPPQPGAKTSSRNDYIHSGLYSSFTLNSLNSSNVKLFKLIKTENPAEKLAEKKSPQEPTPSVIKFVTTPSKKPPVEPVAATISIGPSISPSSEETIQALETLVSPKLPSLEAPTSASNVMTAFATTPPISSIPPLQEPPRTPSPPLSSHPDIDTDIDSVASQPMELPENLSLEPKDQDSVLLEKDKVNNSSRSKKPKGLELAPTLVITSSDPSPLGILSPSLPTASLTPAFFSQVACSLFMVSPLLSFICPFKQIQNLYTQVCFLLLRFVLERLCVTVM
# Summary of the method: as §1
# ETV2 = target: T10, ETV2 (Homo sapiens, UniProt O00321 1-342); conditions: protein: recombinant; tags: N-terminal GST; dsDNA, one strand shown
# T10 sequence: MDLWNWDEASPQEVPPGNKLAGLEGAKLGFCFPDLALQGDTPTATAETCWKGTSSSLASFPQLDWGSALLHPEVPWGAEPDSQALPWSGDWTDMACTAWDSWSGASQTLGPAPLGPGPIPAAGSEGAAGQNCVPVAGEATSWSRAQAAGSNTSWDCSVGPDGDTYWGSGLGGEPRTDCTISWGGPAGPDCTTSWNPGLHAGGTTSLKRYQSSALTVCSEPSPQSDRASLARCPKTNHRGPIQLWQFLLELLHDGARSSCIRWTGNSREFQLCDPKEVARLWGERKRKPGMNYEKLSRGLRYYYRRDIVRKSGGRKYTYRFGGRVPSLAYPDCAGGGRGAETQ
# Summary of the method: as §1
# ELF3 = target: T11, ELF3 (Homo sapiens, UniProt P78545 1-371); conditions: protein: recombinant; tags: N-terminal GST; dsDNA, one strand shown
# T11 sequence: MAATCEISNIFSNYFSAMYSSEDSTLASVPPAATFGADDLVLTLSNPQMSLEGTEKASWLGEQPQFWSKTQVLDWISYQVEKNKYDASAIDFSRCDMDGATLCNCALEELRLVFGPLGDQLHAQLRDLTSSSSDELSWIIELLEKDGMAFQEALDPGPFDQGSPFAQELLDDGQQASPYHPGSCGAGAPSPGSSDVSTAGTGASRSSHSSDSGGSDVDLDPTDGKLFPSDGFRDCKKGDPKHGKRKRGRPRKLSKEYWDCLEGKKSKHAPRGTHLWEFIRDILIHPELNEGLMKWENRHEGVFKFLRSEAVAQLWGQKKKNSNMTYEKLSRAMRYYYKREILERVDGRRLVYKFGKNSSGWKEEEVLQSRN
# Summary of the method: as §1
# CRX = CRX (Homo sapiens, UniProt O43186 1-299); conditions: protein: recombinant; tags: N-terminal GST; dsDNA, one strand shown
# Chain of CRX (O43186 whole entry): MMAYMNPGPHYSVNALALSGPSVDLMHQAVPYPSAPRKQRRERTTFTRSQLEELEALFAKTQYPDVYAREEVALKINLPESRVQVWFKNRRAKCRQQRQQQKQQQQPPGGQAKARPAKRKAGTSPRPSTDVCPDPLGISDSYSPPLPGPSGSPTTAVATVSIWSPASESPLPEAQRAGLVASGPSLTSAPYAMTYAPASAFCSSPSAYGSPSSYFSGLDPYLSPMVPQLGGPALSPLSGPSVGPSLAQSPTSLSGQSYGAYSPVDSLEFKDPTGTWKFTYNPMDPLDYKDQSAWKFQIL
# Summary of the method: as §1
# ETV1 = ETV1 (Homo sapiens, UniProt P50549 1-477); conditions: protein: recombinant; tags: N-terminal GST; dsDNA, one strand shown
# Chain of ETV1 (P50549 whole entry): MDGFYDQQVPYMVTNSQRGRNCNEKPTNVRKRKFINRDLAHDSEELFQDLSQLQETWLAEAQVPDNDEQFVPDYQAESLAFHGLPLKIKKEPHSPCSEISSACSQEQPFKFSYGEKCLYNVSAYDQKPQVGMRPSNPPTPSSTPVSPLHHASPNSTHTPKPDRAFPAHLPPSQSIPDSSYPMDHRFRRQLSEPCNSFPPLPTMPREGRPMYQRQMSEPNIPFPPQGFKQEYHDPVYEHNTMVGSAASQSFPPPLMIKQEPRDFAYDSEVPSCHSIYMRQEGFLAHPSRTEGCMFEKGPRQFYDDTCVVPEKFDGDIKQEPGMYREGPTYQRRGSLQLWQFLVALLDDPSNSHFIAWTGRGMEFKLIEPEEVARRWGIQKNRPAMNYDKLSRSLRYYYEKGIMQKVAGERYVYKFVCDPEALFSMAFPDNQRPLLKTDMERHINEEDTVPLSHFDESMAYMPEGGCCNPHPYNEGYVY
# Summary of the method: as §1
sequence,measurement,setting,value
AATTTT,binding signal,FLI1,"1.24 fold enrichment (6-mer frequency, TF over GST control)"
same,binding signal,ELK1,"1.26 fold enrichment (6-mer frequency, TF over GST control)"
same,binding signal,GABPA,"1.27 fold enrichment (6-mer frequency, TF over GST control)"
same,binding signal,ERG,"1.21 fold enrichment (6-mer frequency, TF over GST control)"
same,binding signal,ELF1,"1.22 fold enrichment (6-mer frequency, TF over GST control)"
same,binding signal,EHF,"1.3 fold enrichment (6-mer frequency, TF over GST control)"
same,binding signal,SPI1,"1.3 fold enrichment (6-mer frequency, TF over GST control)"
same,binding signal,SPIB,"1.26 fold enrichment (6-mer frequency, TF over GST control)"
same,binding signal,ELK3,"1.19 fold enrichment (6-mer frequency, TF over GST control)"
same,binding signal,FEV,"1.22 fold enrichment (6-mer frequency, TF over GST control)"
same,binding signal,ETV5,"1.29 fold enrichment (6-mer frequency, TF over GST control)"
same,binding signal,HSF1,"1.51 fold enrichment (6-mer frequency, TF over GST control)"
same,binding signal,SPIC,"1.17 fold enrichment (6-mer frequency, TF over GST control)"
same,binding signal,ELF4,"1.32 fold enrichment (6-mer frequency, TF over GST control)"
same,binding signal,ELK4,"1.3 fold enrichment (6-mer frequency, TF over GST control)"
same,binding signal,ETV2,"1.46 fold enrichment (6-mer frequency, TF over GST control)"
same,binding signal,ELF3,"1.41 fold enrichment (6-mer frequency, TF over GST control)"
same,binding signal,CRX,"1.29 fold enrichment (6-mer frequency, TF over GST control)"
same,binding signal,ETV1,"1.23 fold enrichment (6-mer frequency, TF over GST control)"

# Source: article PMC7862700, “An all-to-all approach to the identification of sequence-specific readers for epigenetic DNA modifications on cytosine”
